# Assay results reported in PubChem BioAssay (EPA / NIEHS).
# Inconclusive results are not listed. Calls of active or inactive are those of the source. How the source made its calls: active means hit-call score of the fitted dose curve at least 0.9, where 1 is the maximum; inconclusive means response in the unintended direction; inactive means score below 0.9.
# Legend:
# [1] = molecular target: human SRC Proto-Oncogene, Non-receptor Tyrosine Kinase (SRC), SRC (gene 6714) (UniProt P12931); assay: NVS_ENZ_hSRC: NovaScreen (NVS) Enzymatic Assay for human SRC Proto-Oncogene, Non-receptor Tyrosine Kinase (SRC) (AID 2283223)
# Method in brief: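 Compounds passing 30% inhibition at 25 uM (duplicate) were titrated to a top concentration of 50 uM. Enzyme activity read by fluorescence with mobility-shift substrate/product separation after 1 h; DMSO baseline.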
# [2] = molecular target: human Protein Tyrosine Phosphatase Receptor Type M (PTPRM), PTPRM (gene 5797) (UniProt P28827); assay: NVS_ENZ_hPTPRM: NovaScreen (NVS) Enzymatic Assay for human Protein Tyrosine Phosphatase Receptor Type M (PTPRM) (AID 2283215)
# Method in brief: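 Read-out is fluorescence after electrophoretic separation of substrate and product, taken 1.33 h post-dosing with recombinant enzyme. Compounds screened at 25 uM in duplicate, then concentration series for actives; activity as signal loss relative to DMSO.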
# [3] = molecular target: human Sirtuin 1 (SIRT1), SIRT1 (gene 23411) (UniProt Q96EB6); assay: NVS_ENZ_hSIRT1: NovaScreen (NVS) Enzymatic Assay for human Sirtuin 1 (SIRT1) (AID 2283219)
# Method in brief: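 Cell-free recombinant SIRT1 with a fluorescent substrate; substrate and product separated by electrophoretic mobility shift and read by fluorescence intensity, 1 h after dosing. Primary screen at 25 uM in duplicate; hits re-run in concentration-response up to 50 uM, relative to DMSO.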
# [4] = molecular target: rat Adenylate Cyclase, Forskolin Stimulated, Adcy5 (gene 64532) (UniProt Q04400); assay: NVS_ENZ_rACFSKBinding: NovaScreen (NVS) Enzymatic Assay for rat Adenylate Cyclase, Forskolin Stimulated (AID 2283232)
# Method in brief: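 Chemicals were first tested at 25 uM in duplicate, then hits run as concentration series with top concentration 50 uM. Enzyme source was rat forebrain membranes; radiometric filter read-out after 1 h, referenced to DMSO.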
# [5] = molecular target: rat Acetylcholinesterase (AChE), Ache (gene 83817) (UniProt P37136); assay: NVS_ENZ_rAChE: NovaScreen (NVS) Enzymatic Assay for rat Acetylcholinesterase (AChE) (AID 2283233)
# Method in brief: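 Compounds first screened at 25 uM in duplicate, then those passing threshold tested in concentration series up to 50 uM, against AChE from rat brain membranes. Enzyme activity read by absorbance at 0.33 h; inhibition scored versus DMSO.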
# [6] = molecular target: human Raf-1 Proto-Oncogene, serine/threonine Kinase (RAF1), RAF1 (gene 5894) (UniProt P04049); assay: NVS_ENZ_hRAF1: NovaScreen (NVS) Enzymatic Assay for human Raf-1 Proto-Oncogene, serine/threonine Kinase (RAF1) (AID 2283216)
# Method in brief: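 Single-point screening at 25 uM (duplicate), followed by singleton concentration-response to 50 uM maximum for chemicals exceeding threshold. Enzyme activity from fluorescent substrate-product mobility-shift separation after 1 h, relative to DMSO.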
# [7] = molecular target: human Protein Tyrosine Phosphatase Non-receptor Type 6 (PTPN6), PTPN6 (gene 5777) (UniProt P29350); assay: NVS_ENZ_hPTPN6: NovaScreen (NVS) Enzymatic Assay for human Protein Tyrosine Phosphatase Non-receptor Type 6 (PTPN6) (AID 2283210)
# Method in brief: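 Recombinant human PTPN6 from SF9 cells, enzyme activity followed by fluorescence after mobility-shift separation of substrate and product at 1.33 h. Chemicals first tested at a single 25 uM in duplicate, then confirmed across concentration series; loss of signal relative to DMSO.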
# [8] = molecular target: human Protein Tyrosine Phosphatase Receptor Type B (PTPRB), PTPRB (gene 5787) (UniProt P23467); assay: NVS_ENZ_hPTPRB: NovaScreen (NVS) Enzymatic Assay for human Protein Tyrosine Phosphatase Receptor Type B (PTPRB) (AID 2283211)
# Method in brief: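 Recombinant human PTPRB with a fluorescent substrate, product separated by electrophoretic mobility shift; read 1 h after dosing. Primary screen in duplicate at 25 uM; actives then retested in concentration series; loss of signal versus DMSO.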
# [9] = molecular target: human Protein Tyrosine Phosphatase Receptor Type F (PTPRF), PTPRF (gene 5792) (UniProt P10586); assay: NVS_ENZ_hPTPRF: NovaScreen (NVS) Enzymatic Assay for human Protein Tyrosine Phosphatase Receptor Type F (PTPRF) (AID 2283213)
# Method in brief: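 Cell-free fluorescence enzyme assay with recombinant protein and substrate; product separated by electrophoretic mobility shift. Read 1 h after dosing, single 25 uM duplicate screen, then concentration-response up to 50 uM; loss of signal vs DMSO.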
# [10] = molecular target: human Tyrosine Protein Kinase Receptor Tie-2 (Tie2), TEK (gene 7010) (UniProt Q02763); assay: NVS_ENZ_hTie2: NovaScreen (NVS) Enzymatic Assay for human Tyrosine Protein Kinase Receptor Tie-2 (Tie2) (AID 2283225)
# Method in brief: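 Substrate and product were separated by mobility shift and detected by fluorescence after a 1-hour reaction with recombinant Tie2. Chemicals passing a 25 uM single-point screen were titrated to a maximum of 50 uM. Results were normalized to DMSO baseline.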
# [11] = molecular target: human Vascular Endothelial Growth Factor Receptor 3 (VEGFR3), FLT4 (gene 2324) (UniProt P35916); assay: NVS_ENZ_hVEGFR3: NovaScreen (NVS) Enzymatic Assay for human Vascular Endothelial Growth Factor Receptor 3 (VEGFR3) (AID 2283229)
# Method in brief: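 Chemicals first run in duplicate at 25 uM, with actives re-tested in concentration series to a top of 50 uM. Recombinant VEGFR3 activity measured after 1 h via fluorescence with mobility-shift product separation; inhibition fitted relative to DMSO.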
# [12] = molecular target: human Rho Associated Coiled-coil Containing Protein Kinase 1 (ROCK1), ROCK1 (gene 6093) (UniProt Q13464); assay: NVS_ENZ_hROCK1: NovaScreen (NVS) Enzymatic Assay for human Rho Associated Coiled-coil Containing Protein Kinase 1 (ROCK1) (AID 2283214)
# Method in brief: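 Compounds first run in duplicate at 25 uM against recombinant human ROCK1, then followed in concentration series. Kinase activity was read 1 h post-dosing by fluorescence with mobility-shift separation, as signal loss relative to DMSO.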
# [13] = molecular target: human Sirtuin 2 (SIRT2), SIRT2 (gene 22933) (UniProt Q8IXJ6); assay: NVS_ENZ_hSIRT2: NovaScreen (NVS) Enzymatic Assay for human Sirtuin 2 (SIRT2) (AID 2283217)
# Method in brief: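 Single-point duplicate screen at 25 uM, then concentration-response (max 50 uM) for chemicals passing threshold. Enzyme activity of recombinant human SIRT2 measured after 1 hr by fluorescence with mobility-shift separation of product; DMSO baseline.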
# [14] = molecular target: rabbit Imidazoline 2 Central (I2C), CKB (gene 100009085) (UniProt P00567); assay: NVS_ENZ_rabI2C: NovaScreen (NVS) Enzymatic Assay for rabbit Imidazoline 2 Central (I2C) (AID 2283228)
# Method in brief: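 Rabbit brain membranes, cell-free; readout by filter-based scintillation counting 1.5 hours after dosing, loss of signal vs DMSO. Initial duplicate test at 25 uM, then concentration-response with 50 uM top concentration.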
# [15] = molecular target: human Sirtuin 3 (SIRT3), SIRT3 (gene 23410) (UniProt Q9NTG7); assay: NVS_ENZ_hSIRT3: NovaScreen (NVS) Enzymatic Assay for human Sirtuin 3 (SIRT3) (AID 2283222)
# Method in brief: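 Cell-free enzyme assay with recombinant protein and fluorescent substrate, product separated by electrophoretic mobility shift; read 1 hour after dosing. Screened in duplicate at 25 uM, then singleton concentration-response up to 50 uM; loss of signal versus DMSO.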
# [16] = molecular target: human Vascular Endothelial Growth Factor Receptor 1 (VEGFR1), FLT1 (gene 2321) (UniProt P17948); assay: NVS_ENZ_hVEGFR1: NovaScreen (NVS) Enzymatic Assay for human Vascular Endothelial Growth Factor Receptor 1 (VEGFR1) (AID 2283226)
# Method in brief: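 Kinase activity of recombinant human VEGFR1 was read by fluorescence after electrophoretic separation of product from substrate, 1 h post-dosing; initial duplicate single-point testing at 25 uM, followed by concentration-series follow-up, with DMSO as baseline.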
# Chain of human Rho Associated Coiled-coil Containing Protein Kinase 1 (ROCK1), ROCK1 (gene 6093) (Q13464 whole entry, looked up): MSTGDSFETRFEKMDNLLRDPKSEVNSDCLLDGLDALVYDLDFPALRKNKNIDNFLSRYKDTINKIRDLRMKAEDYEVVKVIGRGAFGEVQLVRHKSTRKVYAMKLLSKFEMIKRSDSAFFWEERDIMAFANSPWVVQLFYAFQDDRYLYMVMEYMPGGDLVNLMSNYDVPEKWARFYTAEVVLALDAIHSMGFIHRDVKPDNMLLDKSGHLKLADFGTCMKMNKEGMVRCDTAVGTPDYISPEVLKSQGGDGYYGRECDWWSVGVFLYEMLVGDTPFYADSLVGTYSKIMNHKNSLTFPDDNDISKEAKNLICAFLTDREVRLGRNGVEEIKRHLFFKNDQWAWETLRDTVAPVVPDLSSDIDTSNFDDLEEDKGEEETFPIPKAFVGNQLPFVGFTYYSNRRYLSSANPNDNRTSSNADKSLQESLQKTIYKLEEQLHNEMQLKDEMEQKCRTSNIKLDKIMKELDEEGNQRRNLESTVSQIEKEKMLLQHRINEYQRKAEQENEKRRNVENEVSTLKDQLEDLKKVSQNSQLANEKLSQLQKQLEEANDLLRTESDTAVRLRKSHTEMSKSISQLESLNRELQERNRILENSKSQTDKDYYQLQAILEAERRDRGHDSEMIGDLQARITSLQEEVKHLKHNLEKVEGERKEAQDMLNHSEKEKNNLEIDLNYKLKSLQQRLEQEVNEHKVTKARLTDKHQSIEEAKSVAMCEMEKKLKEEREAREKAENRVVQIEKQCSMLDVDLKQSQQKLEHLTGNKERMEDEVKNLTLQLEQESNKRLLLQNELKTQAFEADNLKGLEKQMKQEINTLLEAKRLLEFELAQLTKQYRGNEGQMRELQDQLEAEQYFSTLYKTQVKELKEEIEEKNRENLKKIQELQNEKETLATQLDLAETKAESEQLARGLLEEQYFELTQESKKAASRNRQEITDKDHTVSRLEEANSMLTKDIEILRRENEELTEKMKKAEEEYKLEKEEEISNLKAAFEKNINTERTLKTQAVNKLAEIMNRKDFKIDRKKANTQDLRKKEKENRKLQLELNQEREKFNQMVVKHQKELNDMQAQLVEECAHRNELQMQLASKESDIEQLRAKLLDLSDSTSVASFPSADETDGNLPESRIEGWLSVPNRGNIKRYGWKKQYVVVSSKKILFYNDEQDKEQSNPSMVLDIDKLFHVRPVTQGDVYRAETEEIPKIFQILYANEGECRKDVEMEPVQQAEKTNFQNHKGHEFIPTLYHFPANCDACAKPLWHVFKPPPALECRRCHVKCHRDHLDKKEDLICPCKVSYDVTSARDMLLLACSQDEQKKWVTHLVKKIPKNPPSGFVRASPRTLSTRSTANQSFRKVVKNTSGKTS
# Chain of human Raf-1 Proto-Oncogene, serine/threonine Kinase (RAF1), RAF1 (gene 5894) (P04049 whole entry, looked up): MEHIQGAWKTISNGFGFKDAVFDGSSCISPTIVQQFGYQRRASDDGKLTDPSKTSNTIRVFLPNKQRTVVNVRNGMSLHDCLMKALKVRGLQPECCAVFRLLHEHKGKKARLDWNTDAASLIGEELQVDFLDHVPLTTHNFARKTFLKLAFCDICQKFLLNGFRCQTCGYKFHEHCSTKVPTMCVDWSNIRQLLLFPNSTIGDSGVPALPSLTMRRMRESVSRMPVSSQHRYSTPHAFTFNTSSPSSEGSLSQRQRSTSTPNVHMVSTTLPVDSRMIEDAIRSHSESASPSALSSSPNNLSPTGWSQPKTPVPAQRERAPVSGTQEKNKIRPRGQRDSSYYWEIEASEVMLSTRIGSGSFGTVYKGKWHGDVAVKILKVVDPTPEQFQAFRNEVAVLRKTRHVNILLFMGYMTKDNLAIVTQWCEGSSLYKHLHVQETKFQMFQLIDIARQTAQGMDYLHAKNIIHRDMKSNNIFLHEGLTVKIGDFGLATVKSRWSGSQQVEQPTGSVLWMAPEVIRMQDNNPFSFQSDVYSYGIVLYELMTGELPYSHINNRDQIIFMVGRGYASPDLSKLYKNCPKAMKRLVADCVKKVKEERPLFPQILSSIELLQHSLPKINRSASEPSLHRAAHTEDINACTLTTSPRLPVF
# Chain of human Protein Tyrosine Phosphatase Receptor Type M (PTPRM), PTPRM (gene 5797) (P28827 whole entry, looked up): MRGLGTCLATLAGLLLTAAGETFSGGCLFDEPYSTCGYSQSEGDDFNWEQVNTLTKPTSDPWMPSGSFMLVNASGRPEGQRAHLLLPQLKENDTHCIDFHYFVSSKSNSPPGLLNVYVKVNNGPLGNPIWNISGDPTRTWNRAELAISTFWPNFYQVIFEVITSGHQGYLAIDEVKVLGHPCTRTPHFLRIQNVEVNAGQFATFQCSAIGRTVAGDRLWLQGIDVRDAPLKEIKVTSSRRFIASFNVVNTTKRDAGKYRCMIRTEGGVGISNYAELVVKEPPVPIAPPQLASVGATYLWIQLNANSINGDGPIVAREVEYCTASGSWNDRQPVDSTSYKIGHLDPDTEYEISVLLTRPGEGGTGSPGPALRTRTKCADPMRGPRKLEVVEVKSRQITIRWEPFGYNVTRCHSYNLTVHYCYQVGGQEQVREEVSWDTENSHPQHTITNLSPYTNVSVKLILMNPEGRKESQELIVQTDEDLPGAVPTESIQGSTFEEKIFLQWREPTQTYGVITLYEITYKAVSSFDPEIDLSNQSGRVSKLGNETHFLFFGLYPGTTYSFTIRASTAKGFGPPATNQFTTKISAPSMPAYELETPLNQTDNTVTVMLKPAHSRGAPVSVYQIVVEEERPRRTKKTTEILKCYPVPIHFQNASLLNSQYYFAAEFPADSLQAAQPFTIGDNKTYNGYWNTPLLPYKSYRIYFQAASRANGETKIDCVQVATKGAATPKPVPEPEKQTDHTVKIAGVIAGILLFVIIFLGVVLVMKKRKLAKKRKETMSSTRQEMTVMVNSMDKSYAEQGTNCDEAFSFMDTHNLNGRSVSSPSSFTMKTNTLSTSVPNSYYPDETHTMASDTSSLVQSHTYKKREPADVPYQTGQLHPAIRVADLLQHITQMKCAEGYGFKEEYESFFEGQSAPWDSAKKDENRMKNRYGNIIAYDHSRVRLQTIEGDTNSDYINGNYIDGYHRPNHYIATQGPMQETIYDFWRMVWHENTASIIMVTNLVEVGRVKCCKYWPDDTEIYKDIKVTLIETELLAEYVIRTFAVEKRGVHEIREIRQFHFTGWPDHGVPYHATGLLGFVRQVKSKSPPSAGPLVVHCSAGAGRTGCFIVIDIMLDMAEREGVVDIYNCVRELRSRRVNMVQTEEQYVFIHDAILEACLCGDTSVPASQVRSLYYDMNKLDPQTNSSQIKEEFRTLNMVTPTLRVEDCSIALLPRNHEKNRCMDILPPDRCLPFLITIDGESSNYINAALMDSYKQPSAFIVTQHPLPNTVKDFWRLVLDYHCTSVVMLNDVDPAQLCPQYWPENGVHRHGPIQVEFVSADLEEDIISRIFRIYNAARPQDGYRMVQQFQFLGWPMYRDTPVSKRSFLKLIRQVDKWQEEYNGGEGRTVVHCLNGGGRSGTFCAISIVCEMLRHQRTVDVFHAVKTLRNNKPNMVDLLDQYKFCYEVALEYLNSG
# Chain of rat Acetylcholinesterase (AChE), Ache (gene 83817) (P37136 whole entry, looked up): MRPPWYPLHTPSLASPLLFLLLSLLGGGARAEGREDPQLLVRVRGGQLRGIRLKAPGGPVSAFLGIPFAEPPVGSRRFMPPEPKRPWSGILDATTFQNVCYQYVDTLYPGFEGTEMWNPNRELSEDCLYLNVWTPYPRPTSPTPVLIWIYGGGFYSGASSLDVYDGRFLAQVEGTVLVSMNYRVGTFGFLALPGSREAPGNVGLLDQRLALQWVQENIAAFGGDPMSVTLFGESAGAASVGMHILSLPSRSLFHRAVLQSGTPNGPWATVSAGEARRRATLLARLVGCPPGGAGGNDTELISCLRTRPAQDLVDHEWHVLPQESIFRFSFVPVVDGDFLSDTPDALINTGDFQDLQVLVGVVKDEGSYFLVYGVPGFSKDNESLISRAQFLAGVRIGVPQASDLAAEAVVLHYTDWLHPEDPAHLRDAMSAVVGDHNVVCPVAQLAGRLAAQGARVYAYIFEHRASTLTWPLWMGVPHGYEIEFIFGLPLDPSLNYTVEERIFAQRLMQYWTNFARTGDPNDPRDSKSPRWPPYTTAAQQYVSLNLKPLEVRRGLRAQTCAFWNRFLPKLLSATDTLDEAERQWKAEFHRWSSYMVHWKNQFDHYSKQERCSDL
# Chain of human SRC Proto-Oncogene, Non-receptor Tyrosine Kinase (SRC), SRC (gene 6714) (P12931 whole entry, looked up): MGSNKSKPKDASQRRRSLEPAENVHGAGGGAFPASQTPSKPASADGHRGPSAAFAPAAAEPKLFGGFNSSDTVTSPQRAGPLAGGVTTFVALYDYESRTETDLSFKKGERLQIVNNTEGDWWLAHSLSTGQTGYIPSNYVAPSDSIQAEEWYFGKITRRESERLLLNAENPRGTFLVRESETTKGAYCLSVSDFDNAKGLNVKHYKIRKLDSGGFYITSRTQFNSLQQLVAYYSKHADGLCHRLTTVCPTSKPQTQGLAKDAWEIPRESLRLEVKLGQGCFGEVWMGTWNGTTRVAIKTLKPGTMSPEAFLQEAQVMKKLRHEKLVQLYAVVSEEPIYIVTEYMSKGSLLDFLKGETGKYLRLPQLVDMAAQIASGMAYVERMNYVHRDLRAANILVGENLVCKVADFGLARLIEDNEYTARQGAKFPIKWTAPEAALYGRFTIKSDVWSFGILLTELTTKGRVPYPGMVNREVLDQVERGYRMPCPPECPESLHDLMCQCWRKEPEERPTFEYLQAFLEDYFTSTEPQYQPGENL
# Chain of human Sirtuin 3 (SIRT3), SIRT3 (gene 23410) (Q9NTG7 whole entry, looked up): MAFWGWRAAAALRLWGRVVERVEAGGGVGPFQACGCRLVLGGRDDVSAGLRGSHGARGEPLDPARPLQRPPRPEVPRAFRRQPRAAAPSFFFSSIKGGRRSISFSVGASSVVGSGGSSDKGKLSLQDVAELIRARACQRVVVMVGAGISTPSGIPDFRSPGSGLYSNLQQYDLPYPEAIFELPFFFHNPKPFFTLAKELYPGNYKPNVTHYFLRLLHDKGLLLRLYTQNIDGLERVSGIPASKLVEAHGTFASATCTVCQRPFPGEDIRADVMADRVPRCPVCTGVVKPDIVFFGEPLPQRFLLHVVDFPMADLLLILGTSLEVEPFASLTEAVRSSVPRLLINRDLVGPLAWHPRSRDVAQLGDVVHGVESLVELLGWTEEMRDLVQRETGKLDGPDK
compound,measurement,setting,value
CCNc1nc(Cl)nc(NC(C)(C)C#N)n1,outcome,[1],inactive
COP(=O)(OC)OC(Br)C(Cl)(Cl)Br (centres undefined),outcome,[2],inactive
same,AC50,[3],15.8 µM (active)
same,AC50,[4],14.6 µM (active)
same,AC50,[5],1.01 µM (active)
CN(C)NC(=O)CCC(=O)O,outcome,[6],inactive
S=C1NCCN1,outcome,[7],inactive
same,outcome,[8],inactive
same,outcome,[9],inactive
same,outcome,[10],inactive
same,outcome,[4],inactive
same,AC50,[5],14.3 µM (active)
CCCOc1nn(C(=O)NS(=O)(=O)c2ccccc2C(=O)OC)c(=O)n1C,outcome,[6],inactive
same,outcome,[11],inactive
CNC(=O)ON=C(SC)C(=O)N(C)C,outcome,[12],inactive
same,AC50,[5],3.26 µM (active)
O=C(O)c1cc(Oc2ccc(C(F)(F)F)cc2Cl)ccc1[N+](=O)[O-],outcome,[13],inactive
CN(C)C(=O)Nc1cccc(C(F)(F)F)c1,outcome,[6],inactive
C#CC(C)(C)NC(=O)c1cc(Cl)cc(Cl)c1,outcome,[14],inactive
CCOC(=O)CC(SP(=O)(OC)OC)C(=O)OCC (centres undefined),AC50,[5],0.917 µM (active)
CCCSP(=O)(OCC)Oc1ccc(Br)cc1Cl (centres undefined),AC50,[5],2.32 µM (active)
C=C(C)[C@H]1Cc2c(ccc3c2O[C@@H]2COc4cc(OC)c(OC)cc4[C@@H]2C3=O)O1,outcome,[10],inactive
CCOP(=S)(OCC)OC(Cl)C(Cl)(Cl)Cl (centres undefined),outcome,[4],inactive
same,AC50,[5],4.06 µM (active)
CC1(C(=O)Nc2ccc(O)c(Cl)c2Cl)CCCCC1,outcome,[12],inactive
same,outcome,[2],inactive
COc1ccc(C(=CC(=O)N2CCOCC2)c2ccc(Cl)cc2)cc1OC,outcome,[15],inactive
CC(C)[C@H](C(=O)O[C@H](C#N)c1cccc(Oc2ccccc2)c1)c1ccc(Cl)cc1,outcome,[15],inactive
same,outcome,[1],inactive
CC(C1CC1)C(O)(Cn1cncn1)c1ccc(Cl)cc1 (centres undefined),outcome,[1],inactive
CCCCOC(=O)c1ccccc1C(=O)O,outcome,[7],inactive
same,outcome,[10],inactive
O=[N+]([O-])c1cc(C(F)(F)F)c(Cl)c([N+](=O)[O-])c1Nc1ncc(C(F)(F)F)cc1Cl,outcome,[2],inactive
same,outcome,[10],inactive
same,outcome,[5],inactive
CCOP(=S)(OCC)SCCSCC,outcome,[16],inactive
CCC(=O)Nc1ccc(Cl)c(Cl)c1,outcome,[12],inactive
same,AC50,[14],15.7 µM (active)
CCC(=NOC/C=C/Cl)C1=C(O)CC(C2CCOCC2)CC1=O (centres undefined),outcome,[11],inactive
